Composite z-score and z-score data for 15 molecules are collected here from PubChem BioAssay.

Active and inactive are the calls of the source.

Test [1] has as its system Plasmodium falciparum Sir2 (PF13_0152, Sir2A). The experiment in a line: pfSir2 binders on small-molecule microarrays, primary screen, biochemical, small-molecule microarray, 635 nm fluorescence (AID 1098).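 Also: score merges spot fluorescence intensity with its signal-to-noise ratio.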 The conditions noted are these: small-molecule microarray binding, fluorescence 635 nm; higher = more signal.
The nature of test [2]: small-molecule microarray binders of probe aDKK1, primary screen, biochemical, biotinylated probe, 635/667 nm fluorescence (AID 1099).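 Also: score merges 667nm spot fluorescence with signal to noise across triplicate slides; reference of the scale not given here.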 As to conditions: higher = more signal.
Test [3] in a line: small-molecule microarray binders of probe aCHRDL2, primary screen, biochemical, biotinylated probe, 635/667 nm fluorescence (AID 1100). The conditions noted are these: higher = more signal.
A short description of test [4]: splicing luciferase reporter signal modulators, primary screen, spliceosome inhibition project, cell-based, HEK293, splice +/- reporter (AID 1101).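 Also: HEK293 cells carrying a splicing-competent luciferase reporter gene; test concentration not given here.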 As to conditions: luminescence, 24 h, higher = more signal, called active from +8 up or from −8 down.
Test [5] concerns the target Fibroblast growth factor 10 (Homo sapiens) (UniProt O15520). The experiment in a line: FGF10 binders on small-molecule microarrays, primary screen, biochemical, small-molecule microarray, 635 nm fluorescence (AID 1102). The conditions noted are these: FGF10 binding, fluorescence 635 nm, higher = more signal.
Test [6] has as its system glycogen synthase kinase-3 (GSK3A per assay name; protocol says GSK3B). The experiment in a line: GSK3 binders on small-molecule microarrays, primary screen, biochemical, small-molecule microarray, 635 nm fluorescence, GSK3A (AID 1103). Also: the record names both GSK3A and GSK3B. As to conditions: small-molecule microarray binding, fluorescence 635 nm; higher = more signal.
Test [7] concerns the target Epidermal growth factor receptor (Homo sapiens) (UniProt P00533). The experiment in a line: EGFR binders on small-molecule microarrays, primary screen, biochemical, small-molecule microarray, 635 nm fluorescence (AID 1104).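 Also: score merges 667 nm emission intensity with spot signal to noise over triplicate slides.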 The conditions noted are these: EGFR binding, higher = more signal.
Test [8] addresses Follistatin-related protein 3 (Homo sapiens) (UniProt O95633). The experiment in a line: FSTL3 binders on small-molecule microarrays, primary screen, biochemical, small-molecule microarray, 635 nm fluorescence (AID 1105).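 Also: score merges emission near 667 nm and signal to noise per printed spot across three slides.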 The conditions noted are these: FSTL3 binding, higher = more signal.
In test [9] the target is Dickkopf-related protein 1 (Homo sapiens) (UniProt O94907). The experiment in a line: DKK1 binders on small-molecule microarrays, primary screen, biochemical, small-molecule microarray, 635 nm fluorescence scan (AID 1106).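 Also: score merges emission near 667 nm with signal to noise over three replicate slides.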 The conditions noted are these: DKK1 binding, higher = more signal.
Test [10] has as its system Inhibin beta A chain (activin A). The experiment in a line: INHBA (activin A) binders on microarrays, primary screen, biochemical, small-molecule microarray, 635 nm fluorescence scan (AID 1107).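 Also: mouse activin A protein probed at 4.33 µg/mL on printed slides; score merges bound-protein fluorescence near 667 nm with spot signal-to-noise.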 The conditions noted are these: small-molecule microarray binding, higher = more signal.

Chain of Epidermal growth factor receptor (Homo sapiens) (P00533 whole entry, looked up): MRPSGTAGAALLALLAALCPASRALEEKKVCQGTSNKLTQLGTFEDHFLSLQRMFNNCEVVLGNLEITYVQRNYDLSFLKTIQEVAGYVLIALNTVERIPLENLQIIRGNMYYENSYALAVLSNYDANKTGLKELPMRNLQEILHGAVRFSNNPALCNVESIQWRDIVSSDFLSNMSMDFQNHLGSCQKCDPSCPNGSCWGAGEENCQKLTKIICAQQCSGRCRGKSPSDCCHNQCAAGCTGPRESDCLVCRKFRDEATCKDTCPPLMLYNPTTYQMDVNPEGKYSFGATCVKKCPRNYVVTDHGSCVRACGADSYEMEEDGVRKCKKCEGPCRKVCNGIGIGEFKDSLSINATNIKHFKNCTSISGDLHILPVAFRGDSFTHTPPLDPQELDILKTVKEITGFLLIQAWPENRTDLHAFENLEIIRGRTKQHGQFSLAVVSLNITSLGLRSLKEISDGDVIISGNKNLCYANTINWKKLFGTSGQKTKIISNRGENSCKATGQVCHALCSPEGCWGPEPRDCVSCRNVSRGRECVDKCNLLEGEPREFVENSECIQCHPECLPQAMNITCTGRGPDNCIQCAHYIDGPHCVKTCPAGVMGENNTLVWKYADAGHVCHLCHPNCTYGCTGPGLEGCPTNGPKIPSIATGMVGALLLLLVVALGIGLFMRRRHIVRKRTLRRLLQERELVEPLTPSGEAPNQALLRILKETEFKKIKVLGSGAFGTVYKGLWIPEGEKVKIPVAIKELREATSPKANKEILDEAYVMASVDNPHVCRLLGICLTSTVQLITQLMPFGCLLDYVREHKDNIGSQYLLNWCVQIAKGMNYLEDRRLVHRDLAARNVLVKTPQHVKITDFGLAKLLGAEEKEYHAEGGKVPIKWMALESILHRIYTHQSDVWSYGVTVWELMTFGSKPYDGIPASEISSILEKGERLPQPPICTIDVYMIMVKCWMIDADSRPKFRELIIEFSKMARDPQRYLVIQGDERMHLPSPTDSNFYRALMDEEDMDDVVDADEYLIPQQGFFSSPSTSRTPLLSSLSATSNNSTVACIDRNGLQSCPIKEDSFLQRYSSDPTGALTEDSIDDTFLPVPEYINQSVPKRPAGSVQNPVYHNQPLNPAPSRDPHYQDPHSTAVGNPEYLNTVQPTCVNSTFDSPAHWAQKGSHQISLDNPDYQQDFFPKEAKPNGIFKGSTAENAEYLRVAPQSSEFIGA
Chain of Fibroblast growth factor 10 (Homo sapiens) (O15520 whole entry, looked up): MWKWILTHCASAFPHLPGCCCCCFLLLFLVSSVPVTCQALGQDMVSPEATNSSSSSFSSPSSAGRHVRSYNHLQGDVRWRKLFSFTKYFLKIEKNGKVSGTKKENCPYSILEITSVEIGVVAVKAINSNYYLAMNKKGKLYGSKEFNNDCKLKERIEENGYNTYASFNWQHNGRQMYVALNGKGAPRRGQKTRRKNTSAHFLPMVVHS
Chain of Dickkopf-related protein 1 (Homo sapiens) (O94907 whole entry, looked up): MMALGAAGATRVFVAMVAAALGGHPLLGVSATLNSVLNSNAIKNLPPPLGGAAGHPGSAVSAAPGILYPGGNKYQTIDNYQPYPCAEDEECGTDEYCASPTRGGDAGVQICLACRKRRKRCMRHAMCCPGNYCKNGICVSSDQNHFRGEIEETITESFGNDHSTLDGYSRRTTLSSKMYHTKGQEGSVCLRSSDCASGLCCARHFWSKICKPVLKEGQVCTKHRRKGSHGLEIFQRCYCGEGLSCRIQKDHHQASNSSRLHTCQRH
Chain of Follistatin-related protein 3 (Homo sapiens) (O95633 whole entry, looked up): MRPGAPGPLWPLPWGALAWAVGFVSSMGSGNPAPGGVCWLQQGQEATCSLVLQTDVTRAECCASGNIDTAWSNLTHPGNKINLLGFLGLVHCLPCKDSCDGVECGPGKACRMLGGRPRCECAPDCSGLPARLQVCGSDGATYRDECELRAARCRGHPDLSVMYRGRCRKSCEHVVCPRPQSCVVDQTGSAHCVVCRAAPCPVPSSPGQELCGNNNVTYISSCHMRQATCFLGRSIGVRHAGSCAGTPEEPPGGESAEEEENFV

As for `COc1ccc([Si](C)(C)[C@H]2[C@H](CC(=O)N3Cc4ccccc4C[C@H]3CO)O[C@@]3(C(=O)N(C)c4ccccc43)[C@@H]2C)cc1`, the composite z-score was 1.52 in test [1]; -0.127 in test [2]; -0.431 in test [3]; 0.891 in test [5]; 1.29 in test [6]; 1.01 in [7]. Besides, the composite z-score is 1.4 in test [8], 1.53 in test [9] and 1.58 in test [10]. For the same molecule, the z-score in test [4] was -2.06 (inactive).

As for `COC(=O)[C@@]1(Cc2ccc(OC)cc2)[C@H]2c3cc(C(=O)N4CCCC4)n(Cc4ccc(C(F)(F)F)nc4)c3C[C@H]2CN1C(=O)c1ccccc1`, the composite z-score in test [1] is 1.27; in test [2] it was 0.0202; in test [3] it was 0.872; in test [5], 0.69; in test [6] it was -0.478; in [7] it was 0.282. Further, the composite z-score in test [8] is 0.11; in test [9], -0.301; in test [10], 0.918. In test [4], the z-score was -4.53 (inactive).

As to `COc1ccc([Si](C)(C)[C@H]2[C@H](CCO)O[C@@]3(C(=O)N(Cc4ccc(NC(=O)[C@H](C)O)cc4)c4ccccc43)[C@@H]2C)cc1`, the composite z-score was determined as 0.931 in [1]; 0.162 in [2]; 0.193 in [3]; 1.14 in test [5]; 1.07 in test [6]; 0.161 in [7]. Besides, the composite z-score in test [8] was 0.0961; in test [9], 0.156; in test [10], 0.531. In [4], the z-score was -2.32 (inactive).

Regarding `CC(=O)NCCCC[C@@H]1NC(=O)[C@H]2C[C@@H](C(=O)NCCCCCCNC(=O)CS)[C@@H](c3cccc(OCCO)c3)N2C1=O`, the composite z-score in test [1] was 1.72; in [2], -0.11; in test [3] it was 0.642; in [5], 0.816; in test [6], 1.15; in test [7], -0.316. The composite z-score in [8] worked out at 0.225; in [9], 0.363; in test [10] it was 0.339. The z-score in [4] is -0.662 (inactive).

`CN(C)C(=O)[C@@]1(Cc2ccccc2CN=[N+]=[N-])COC(c2ccc(OCCCO)cc2)=N1`: the composite z-score in test [1] is 0.508; in test [2] it was 0.42; in test [3] it was 1.01; in test [5], -0.0391; in [6], -0.958; in [7], -0.916. Also, the values for the composite z-score in [8], in [9] and in test [10] were -0.522, -1.19 and 0.744, respectively. In addition, in [4], the z-score is -0.51 (inactive).

Turning to `CCCCC(O)C1C=CC2C(=O)N(c3ccccc3)C(=O)C2N1Nc1ccccc1` (stereo not given), the composite z-score was 0.664 in test [1]; 0.696 in test [2]; 0.91 in test [3]; 0.564 in [5]; -0.501 in test [6]; -0.633 in [7]. The composite z-score is -0.293 in test [8], -0.699 in test [9] and 1.16 in test [10]. In addition, in [4], the z-score was 0.759 (inactive).

For the molecule `CC(C)N1C(=O)C[C@@](C(=O)NCCN2CCOCC2)(c2ccc([N+](=O)[O-])cc2)[C@H]1c1ccc(CO)cc1`, the composite z-score is 1.88 in test [1]; -0.477 in test [2]; 0.447 in [3]; -0.945 in test [5]; -0.175 in test [6]; -1.12 in test [7]. The composite z-score in test [8] is -0.854; in [9], -1.03; in test [10], 0.16. Also, the z-score in test [4] is -0.286 (inactive).

As for `C=CCNC(=O)[C@H]1[C@@H]2C(=O)O[C@@H](c3ccccc3)[C@@H](c3ccccc3)N2[C@@H](c2ccc(OCCO)cc2)[C@]12C(=O)Nc1ccccc12`, the composite z-score in test [1] was 1.39; in test [2], -0.106; in test [3], 0.747; in test [5] it was -0.0719; in [6], 0.164; in [7] it was -0.129. Further, the composite z-score was 0.227 in [8], -0.939 in [9] and -0.329 in [10]. Also, the z-score in [4] was -0.152 (inactive).

As for `COCCOC(=O)N1C(=O)[C@@]2(c3cc(C#CCC(C(=O)OC)C(=O)OC)ccc31)[C@H](C(=O)Nc1nc3ccccc3s1)[C@H]1C(=O)O[C@H](c3ccccc3)[C@H](c3ccccc3)N1[C@@H]2c1ccc(OCCO)cc1`, the composite z-score in test [1] stood at 0.659; in test [2] it was 0.0831; in [3], 0.164; in test [5], 1.48; in [6], 1.32; in test [7], 1.03. Also, the figures for the composite z-score in test [8], in test [9] and in test [10] were 1, 1.04 and 0.286, respectively. Besides, the z-score in test [4] was 0.0491 (inactive).

As for `C=CCC(OC(C)=O)[C@@H]1[C@@H](N(Cc2cc3ccccc3o2)C(=O)Cc2ccc(OC)cc2)c2cc(OCCCO)ccc2N1C(=O)c1ccc2ccccc2n1` (stereo not given in full), the composite z-score came out at 0.0682 in [1]; 0.0671 in test [2]; 0.393 in test [3]; 0.116 in test [5]; 0.0115 in [6]; 0.357 in test [7]. Besides, the figures for the composite z-score in test [8], in [9] and in [10] were 0.367, 0.0467 and 1.42, respectively. In test [4], the z-score was -0.536 (inactive).

With `CC(C)(C)N1CC=CC23O[C@@H]4/C=C\CCCOC(=O)C4[C@H]2C(=O)N(CCCCCO)[C@@H]3C1=O` (stereo not given in full), the composite z-score in [1] was 1.58; in test [2], -0.3; in [3] it was 0.149; in [5] it was -0.943; in [6], -0.581; in [7], -1.43. Also, the composite z-score in [8] was -1.63; in test [9] it was -0.473; in [10], -1.11. Further, the z-score in test [4] was -0.464 (inactive).

For the molecule `C=C(CCCC)C(=O)CC[C@H](OC(=O)c1ccccc1-c1ccccc1C(=O)O)c1ccc(OCCO)cc1`, the composite z-score in test [1] was 1.25; in test [2] it was -0.253; in test [3], -0.403; in [5] it was 0.569; in test [6] it was 0.107; in test [7], 0.12. For the same molecule, the composite z-score turned out to be 0.0258 in test [8], 0.248 in test [9] and 1.09 in test [10]. In addition, the z-score in [4] was 1.02 (inactive).

As to `O=C1C[C@@](C(=O)NC2CC2)(c2ccc([N+](=O)[O-])cc2)[C@@H](c2ccc(CO)cc2)N1C1CCCCC1`, the composite z-score in test [1] was 1.68; in test [2] it was 0.0035; in test [3] it was 0.49; in [5], 1.5; in [6] it was 0.808; in test [7], 0.359. Also, the composite z-score in [8] was 1.32; in test [9], 0.517; in test [10] it was 0.357. For the same molecule, in [4], the z-score was -0.975 (inactive).

Regarding `CC(C)=CCCC=C(C)C(O)C1C=CC2C(=O)N(c3ccccc3)C(=O)C2N1Nc1ccc(C#N)cc1` (stereo not given), the composite z-score in test [1] came to 0.669; in [2] it was 0.473; in test [3] it was 0.722; in test [5], 0.569; in [6] it was 1.3; in test [7] it was 0.411. For the same molecule, the figures for the composite z-score in test [8], in [9] and in [10] were 1.29, 0.0902 and 1.16, respectively. For the same molecule, the z-score in test [4] is -0.403 (inactive).

Take `COCCOC(=O)N1C(=O)[C@@]2(c3cc(C#CCC(C(=O)OC)C(=O)OC)ccc31)[C@H](C(=O)Nc1nc3ccccc3s1)[C@H]1C(=O)O[C@H](c3ccccc3)[C@H](c3ccccc3)N1[C@@H]2c1ccc(O)cc1`: the composite z-score in [1] was found to be 1.42; in [2] it was 0.0737; in test [3], 0.309; in test [5] it was 1.34; in [6], 1.3; in test [7], 0.861. The composite z-score in test [8] came out at 1.41; in [9] it was 1.06; in [10], 0.157. Also, the z-score in test [4] is -0.88 (inactive).
